Bioassay records as filed in PubChem BioAssay.
Only some compounds are listed: those with a hit (about 7.4% of all), similar ones and a draw of the others.
Rab9 promoter act: Rab9 promoter activation; Huh7 Rab9 promoter-luciferase reporter, luminescence, 24 h; Potency, µM (top dose mostly 9.22 µM), for inactives: at the top dose activation, negative = inhibition, usual class: activators; 320,000 tested, 2.8% active; also: % of control where 0% means no effect; nearly all actives have a fitted effect of over 60% in size
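Steps: seed 1500 Huh7 Rab9-luc cells per well, rest 2 h at 37 °C; add compound in DMSO; incubate 24 h; add luciferase reagent, 10 min ambient; read luminescence.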
SMN2 splice up: SMN2 splice variant enhancement; Potency, µM (titrated, usually from 46.1 µM), without a hit: top-dose activity change, positive = activation, usual class: activators; HEK293 SMN2-luciferase splicing reporter, luminescence, 30-36 h; 210,000 tested, 2.8% active; also: % of control where 0% means no effect; nearly all actives have a fitted effect of over 55% in size
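HEK293 cells carry an SMN2 minigene-luciferase reporter in which exon 7 inclusion puts luciferase in frame. Cells were seeded at 2000 cells/well, attached for 10-12 hours, then exposed to compounds for 30-36 hours at 37C before ONE-Glo luminescence.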
p53 reactivator: mutant p53 re-activation in reporter cells; AID 504706; 320,000 tested, 0.063% active; H1299 p53-A138V BP100-luciferase reporter, luminescence, 24 h; Potency, µM (series often up to 92.2 µM), inactives show top-dose activity change, positive = activation, actives largely listed as activators; also: % of control where 0% means no effect; nearly all actives have a fitted effect of over 45% in size
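p53-null H1299 cells stably carrying temperature-sensitive p53-A138V and a BP100-luciferase reporter were pinned with compounds (4-point, 1:5 series) and held 24 hrs at 37 deg C. Luminescence was read 10 min after detection reagent.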
ELG1 genotox: inducers of genotoxicity in HEK293T ELG1-luciferase cells; AID 504466; 330,000 tested, 1.3% active; Potency, µM (top dose mostly 46 µM), for inactives: at the top dose activity change, positive = activation, most hits filed as activators; HEK293T ELG1-luciferase reporter, luminescence, 16 h; also: % of control where 0% means no effect; nearly all actives have a fitted effect of over 60% in size
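Luminescence read-out: rising ELG1-luciferase signal, reflecting elevated ELG1 protein under genetic stress, flags genotoxic compounds. Cells were treated for 16 hr at 37 °C before ONE-Glo detection.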
NPC1 prom act: activators of NPC1 promoter | Potency, µM (doses to about 9.22 µM), for the others: at the highest dose activation, hits mostly activators | Huh7 NPC1 promoter luciferase reporter, 24 h | AID 485313 | 320,000 tested, 2.4% active; also: % of control where 0% means no effect; nearly all actives have a fitted effect of over 60% in size
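In 1536-well qHTS, Huh7 cells harboring an NPC1 promoter–luciferase construct received compound for 24 h; activation was quantified by luminescence following luciferase reagent addition.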
FLuc modulator: firefly luciferase modulation, counter-screen for miR-21 project; P08659; purified FLuc, Km substrates, luminescence inhibition; 360,000 tested, 6.9% active; Potency, µM (series often up to 57.5 µM), for the others: top-dose activity change, negative = inhibition, usual class: inhibitors;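 also: plate controls were vehicle for no effect and reference inhibitor for full effect; nearly all actives have a fitted effect of over 55% in size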
Target sequence (P08659 whole entry, looked up): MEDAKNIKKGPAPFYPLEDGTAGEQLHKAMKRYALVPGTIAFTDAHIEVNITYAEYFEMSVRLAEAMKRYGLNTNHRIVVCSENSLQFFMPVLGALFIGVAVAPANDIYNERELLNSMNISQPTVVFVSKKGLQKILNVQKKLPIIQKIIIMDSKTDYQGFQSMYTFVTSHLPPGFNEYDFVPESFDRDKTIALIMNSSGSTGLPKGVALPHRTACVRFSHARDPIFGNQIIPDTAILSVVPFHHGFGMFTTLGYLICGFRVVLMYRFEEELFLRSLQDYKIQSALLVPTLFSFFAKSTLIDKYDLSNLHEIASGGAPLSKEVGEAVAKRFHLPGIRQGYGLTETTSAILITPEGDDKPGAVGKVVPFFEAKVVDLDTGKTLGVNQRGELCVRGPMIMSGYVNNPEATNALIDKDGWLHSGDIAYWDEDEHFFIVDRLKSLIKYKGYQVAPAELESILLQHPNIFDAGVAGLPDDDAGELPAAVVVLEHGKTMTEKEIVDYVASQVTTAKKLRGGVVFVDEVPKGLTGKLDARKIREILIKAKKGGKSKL
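Purified P. pyralis luciferase, 10 nM final, with Km-level 10 uM D-luciferin and 10 uM ATP in 50 mM Tris acetate pH 7.5, 10 mM Mg acetate, 0.01% Tween-20, 0.05% BSA; 6-point qHTS titration about 60 µM downward; luminescence read.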
An asterisk follows results filed as active; [ ] = remark or other dose. Calls follow the shape of the dose curve; as a rule, active = well fitted curve in the direction sought with a large enough effect; inconclusive = small, poorly fitted or top-dose-only effect, or another doubt; inactive = no such curve, though single readings can be large; an effect the other way counts as inactive or inconclusive. Potency is read from the fitted curve at half-maximal effect.

How did N#Cc1c(NC(=O)/C=C/c2ccco2)sc2c1CCCC2 do in these assays?
Rab9 promoter act: inconclusive; SMN2 splice up: 3.5µM*; p53 reactivator: inconclusive; ELG1 genotox: 2.9µM*; NPC1 prom act: inconclusive; FLuc modulator: 4.8µM*

Results for O=C(Nc1ccc(Cl)cc1)OCc1cncs1 ?
Rab9 promoter act: inconclusive; SMN2 splice up: -26%; p53 reactivator: inconclusive; ELG1 genotox: 7%; NPC1 prom act: inconclusive; FLuc modulator: 15µM*

How did O=C(NCCOc1ccccc1)C1CCCCC1 do in these assays?
Rab9 promoter act: 3.2µM*; SMN2 splice up: 20µM*; p53 reactivator: 3%; ELG1 genotox: inconclusive; NPC1 prom act: inconclusive; FLuc modulator: inconclusive

What do the screens show for `Cc1nnc2c3ccccc3c(-c3cccs3)nn12`?
Rab9 promoter act: 0%; SMN2 splice up: 11µM*; p53 reactivator: -4%; ELG1 genotox: 13µM*; NPC1 prom act: -22%; FLuc modulator: 0%

Results for CC(=O)c1ccc(NC(=O)CN2C(=O)CCc3ccccc32)cc1 ?
FLuc modulator: 6µM*

How did COc1ccc(C(=O)NC(C)c2cccnc2)cc1S(=O)(=O)N(C)Cc1ccccc1 (stereo not given) do in these assays?
p53 reactivator: -5%; ELG1 genotox: 1%

How did Cc1ccsc1/C=C\C1=NCCCN1C do in these assays?
SMN2 splice up: -5%[20.6 µM]

Results for Cc1c(Cl)cccc1NC(=O)c1cc(-c2cccc(Cl)c2)on1 ?
SMN2 splice up: -3%; FLuc modulator: -5%

Results for Cc1cccc(OCCn2c(=O)n(C)c3ccccc32)c1 ?
Rab9 promoter act: 1.8µM*; SMN2 splice up: 13µM*; p53 reactivator: inconclusive; ELG1 genotox: 6.5µM*; NPC1 prom act: 3.2µM*; FLuc modulator: 15µM*

How did COC(=O)c1ccc(OCC2c3cc(OC)c(OC)cc3CCN2C(=O)c2ccccc2C)cc1 (stereo not given) do in these assays?
FLuc modulator: -9%

What do the screens show for `Nc1cc(-c2ccccc2)ccc1O`?
Rab9 promoter act: 1%; SMN2 splice up: -1%; p53 reactivator: 26%; ELG1 genotox: 3%; NPC1 prom act: 12%; FLuc modulator: 24µM*

How did Cc1cc(C)c(NC(=O)Cn2c(=O)n(CCC(=O)N3CCc4ccccc4C3)c(=O)c3ccccc32)c(C)c1 do in these assays?
SMN2 splice up: 7%; FLuc modulator: -10%

Results for CCOC(=O)CN1C(=O)C2(OCCCO2)c2cc(Br)ccc21 ?
Rab9 promoter act: 5%; ELG1 genotox: -1%; NPC1 prom act: -1%; FLuc modulator: 9%

Results for CSc1ccc(-c2nc3ncccn3c2Nc2ccc(C)c(C)c2)cc1 ?
SMN2 splice up: 21%; FLuc modulator: -11%

What do the screens show for `CCCc1ccc(OCc2nc(-c3ccc(NC(=O)c4ccco4)cc3)no2)cc1`?
Rab9 promoter act: inconclusive; SMN2 splice up: 21%; p53 reactivator: 28%; ELG1 genotox: 16µM*; NPC1 prom act: 2.5µM*; FLuc modulator: 13µM*

Results for Cc1ccccc1C(=N)c1ccccc1Cc1cccc2ccccc12 ?
SMN2 splice up: 5%[9.22 µM]

Results for CNc1nn(-c2cccc(Cl)c2)nc1N ?
Rab9 promoter act: inconclusive; SMN2 splice up: inconclusive; p53 reactivator: 1%; ELG1 genotox: 11µM*; NPC1 prom act: inconclusive; FLuc modulator: 24µM*

Results for O=C(/C=C/c1cccc([N+](=O)[O-])c1)Nc1ccccn1 ?
Rab9 promoter act: 2.8µM*; SMN2 splice up: 27%; p53 reactivator: 0%; ELG1 genotox: 16%; NPC1 prom act: inconclusive; FLuc modulator: -1%

Results for COC(=O)c1ccc(/C=C/C(=O)c2ccc(OC)c(OC)c2)cc1 ?
Rab9 promoter act: 2%; SMN2 splice up: -5%; p53 reactivator: -9%; ELG1 genotox: 2%; NPC1 prom act: -3%; FLuc modulator: inconclusive

What do the screens show for `COCCN(C(=O)CCc1nnc(Cc2c[nH]c3ccccc23)o1)C(C)C`?
Rab9 promoter act: -2%; ELG1 genotox: 1%; NPC1 prom act: -2%; FLuc modulator: 2%

What do the screens show for `c1ccc2nc(-c3ccc(N4CCOCC4)cc3)ccc2c1`?
Rab9 promoter act: 0.1µM*; SMN2 splice up: inconclusive; ELG1 genotox: inconclusive; NPC1 prom act: 0.25µM*; FLuc modulator: 0.27µM*

What do the screens show for `O=C(COC(=O)/C=C/c1ccc2c(c1)OCO2)NCc1ccccc1`?
Rab9 promoter act: -7%; p53 reactivator: 10%; ELG1 genotox: 0%; NPC1 prom act: 0%; FLuc modulator: 6%

What do the screens show for `Nc1nc2c(s1)COc1ccccc1-2`?
Rab9 promoter act: 17%; p53 reactivator: 5%; ELG1 genotox: 10%; NPC1 prom act: 13%; FLuc modulator: inconclusive

What do the screens show for `COC(=O)CCN(c1ccccc1)C(CNS(=O)(=O)c1ccccc1)c1ccccc1` (stereo not given)?
SMN2 splice up: inconclusive; FLuc modulator: 6%

Results for Cc1cccc(Cc2c(C)nc3nc(SCC(=O)NCc4ccc(F)cc4)nn3c2C)c1 ?
SMN2 splice up: -30%; FLuc modulator: -9%

Results for O=C(NCC(c1cccnc1)N1CCc2ccccc2C1)C(=O)Nc1ccccc1F (stereo not given) ?
FLuc modulator: -7%

Results for COCCNc1c(-c2ccc(OC)cc2)nc2ccc(Cl)cn12 ?
Rab9 promoter act: inconclusive; SMN2 splice up: 21%; p53 reactivator: -1%; ELG1 genotox: 1%; NPC1 prom act: 18%; FLuc modulator: 11µM*

How did COc1cccc2sc(NC(=O)c3ccc4c(c3)OCCO4)nc12 do in these assays?
FLuc modulator: 0.95µM*

What do the screens show for `Cc1noc(NS(=O)(=O)c2ccc(N/C=C\C(=O)c3ccc(Br)cc3)cc2)c1C`?
Rab9 promoter act: -10%; p53 reactivator: 5%; ELG1 genotox: 1%; NPC1 prom act: 3%; FLuc modulator: 27µM*
